Data published in PubChem BioAssay (NCI).
About 83,000 compounds went through this panel and 20% of them were active in at least one assay; those are over-represented in the sample as a whole.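 Assay: single dose, 48 h. Readout: percent growth (0 = no net growth; negative = cell death). Active: <10.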 A number with no mark means an inactive call. Active and inactive are the calls of the source.

system: HL-60(TB) leukemia; assay: NCI-60 one-dose screen, 48 h (100 = growth as untreated, 0 = no growth, -100 = all killed); conditions: 10 µM unless noted

| SMILES | growth |
| --- | --- |
| COc1cc(Nc2ncc(F)c(Nc3ccc4c(n3)NC(=O)C(C)(C)O4)n2)cc(OC)c1OC | 103% |
| O=C(O)c1ccccc1C(F)(F)F | 100% |
| CCC1CCc2nc3sc(C(=O)Nc4cccc(C)c4)c(N)c3cc2C1 (stereo not given) | 55.7% |
| O=C(NCCNc1nccc(-c2c(-c3cccc(O)c3)nc3sccn23)n1)c1cc(N2CCOCC2)cc(C(F)(F)F)c1 | 102% |
| Cc1cc(Nc2ccc(OCc3ccccc3)cc2)nc2cc(O)ccc12 | -44.4% (active) |
| O=C(Nc1ccccc1CNc1nc(Nc2ccc(OCCN3CCCC3)cc2)ncc1Cl)NC1CCCCC1 | 99.9% |
| Cc1occc1-c1nnc(SCC(=O)c2ccc(NC(=O)CC(C)C)cc2)o1 | 98.3% |
| CCNNC(=O)[C@@H]1[C@H](c2cc(OC)c(OC)c(OC)c2)c2cc3c(cc2[C@H](O)[C@H]1CO)OCO3 | -24.1% (active) |
| Cc1nn2c(-c3nc4cc(Cl)c(Cl)cc4[nH]3)c(-c3ccc(F)cc3)nc2s1 | 106% |
| COc1cc(CCC[P+](c2ccccc2)(c2ccccc2)c2ccccc2)c(OC)c2c1OCO2 | 13.6% |
| C=C1C(=O)O[C@H]2[C@H]1CC/C(COC(=O)CCCCCCC(=O)OC/C1=C/CC[C@@]3(C)O[C@H]3[C@H]3OC(=O)C(=C)[C@@H]3CC1)=C\CC[C@@]1(C)O[C@@H]21 | -13.8% (active) |
| COc1cc(-c2ccc3c(c2)NC(=O)/C3=C\c2ccc[nH]2)ccc1O | -12.6% (active) |
| COc1ccc(-c2nc(N/N=C/c3cccc(O)c3)nc(N3CCOCC3)c2C#N)cc1 | 49.2% |
| CCCCOc1ccc(/C(C)=N/Nc2cc(C)nc3ccc(Br)cc23)cc1 | 78.5% |
| NC(CCl)=NCCC[C@H](N)C(=O)O | 104% |
| CN(C)c1ccc(C(c2ccc(O)cc2)c2ccc(N(C)C)cc2)cc1 | 87.1% |
| CS(=O)CCCCCN=C=S (stereo not given) | -33.9% (active) |
| OC(c1ccccc1)C(NCc1ccccc1)c1ccccc1 (stereo not given) | 98.4% |
| Cc1ccc2nc(SCn3nnc4ccccc4c3=O)[nH]c2c1 | 80.3% |
| COc1cc(C2C(C#N)=C(N)OC3=C2C(=O)c2ccccc2C3=O)cc(OC)c1O (stereo not given) | 90.9% |

| SMILES | growth |
| --- | --- |
| Nc1c(C(=O)Nc2cccc(Cl)c2)sc2ncc(Cl)cc12 | 88.7% |
| C=C1CC[C@@H]2[C@](C)(COC(C)=O)[C@H](OC(C)=O)CC[C@@]2(C)[C@@H]1CC(NCc1ccccc1)C1=CCOC1=O (stereo not given in full) | -9.93% (active) |
| CCOC(=O)C(CCN(C)C)c1ccccc1 (stereo not given) | 88.8% |
| CCC1=CCC[C@@]2(C)CCC[C@@]3(C)CCCC(C)(C)[C@]1([O-])[O+]32 | 107% |
| COc1cccc(-c2nc3sccn3c2/C=C/C(=O)c2ccc(C(F)(F)F)cc2)c1 | 46.2% |
| CCCCNc1nnc(-c2cc(-c3cc4ccccc4o3)nn2-c2ccccc2)o1 | 86.5% |
| O=[N+]([O-])c1cc(Br)cc2c1[nH]c1ccc(Br)cc12 | 85% |
| O=C(N/N=C(\CS(=O)(=O)c1ccccc1)c1cc2cc(Br)ccc2oc1=O)c1ccccc1 | 119% |
| Cn1cc(-c2nonc2-c2c[nH]c3ccccc23)c2cc(Br)ccc21 | 38.2% |
| COc1cc(NCC(O)CN(CC(C)C)CC(C)C)c2nc(C)ccc2c1 (stereo not given) | 81.2% |
| O=C(CCl)Nc1ccc2c(c1)C(=O)c1ccc(NC(=O)CCl)cc1C2=O | -59.7% (active) |
| CCOC(=O)/C(=C/CC/C(C)=C/CC/C(C)=C/CCc1ccoc1)CC(=O)N1CCCCC1 | -35.2% (active) |
| COc1ccc(OC)c(/C=C/c2nc(SC)n(-c3ccc(Cl)cc3)n2)c1 | 65.7% |
| CCOC(=O)C(=Cc1ccccc1[N+](=O)[O-])C(=O)OCC | -26.5% (active) |
| CC(C)=CCNc1ncnc2c1ncn2C1OC(COP(=O)(O)O)C(O)C1O (stereo not given) | -38.4% (active) |
| COc1ccc(-c2cc(/C=C3\C(=O)Nc4ccc(Cl)cc43)[nH]n2)cc1 | 22.6% |
| CO/C(=C1/NC(=O)C(Cc2ccc(O)c(Br)c2)N(C)C(=O)C(C)NC(=O)CCC/C=C(\C)CCC(C)OC1=O)c1ccccc1 (stereo not given) | -58.6% (active) |
| N#Cc1c(C#N)c(SSc2c(C#N)c(C#N)c(N)n2-c2ccccc2)n(-c2ccccc2)c1N | 99.2% |
| Cc1cc(C)c(NC(=O)c2sc3nc4c(cc3c2N)C(=O)CCC4)c(C)c1 | 14.6% |
| CCN(CCO)CCCOc1ccc2c(Nc3cc(CC(=O)Nc4cccc(F)c4)[nH]n3)ncnc2c1 | -2.32% (active) |
